Test results reported in PubChem BioAssay (NCATS).
Values without a mark were called inactive. Results filed as inconclusive are left out. Activity calls are given as the source filed them. Unless noted, calls follow the shape of the dose curve; as a rule, active = well fitted curve in either direction with a large enough effect (not every such curve was filed as active); inconclusive = small, poorly fitted or top-dose-only effect, or another doubt; inactive = flat fitted curve, though single readings scatter.

Tests used:
[1] = biological target: Lysosomal acid glucosylceramidase (Homo sapiens) (UniProt P04062); assay: Glucocerebrosidase-p2 (AID 348; in the data active = potency below about 10 µM; also: potency is read from the fitted curve at half-maximal effect); details: purified GBA, blue fluorogenic substrate, 40 min
Sequence of Lysosomal acid glucosylceramidase (Homo sapiens) (P04062 whole entry, looked up): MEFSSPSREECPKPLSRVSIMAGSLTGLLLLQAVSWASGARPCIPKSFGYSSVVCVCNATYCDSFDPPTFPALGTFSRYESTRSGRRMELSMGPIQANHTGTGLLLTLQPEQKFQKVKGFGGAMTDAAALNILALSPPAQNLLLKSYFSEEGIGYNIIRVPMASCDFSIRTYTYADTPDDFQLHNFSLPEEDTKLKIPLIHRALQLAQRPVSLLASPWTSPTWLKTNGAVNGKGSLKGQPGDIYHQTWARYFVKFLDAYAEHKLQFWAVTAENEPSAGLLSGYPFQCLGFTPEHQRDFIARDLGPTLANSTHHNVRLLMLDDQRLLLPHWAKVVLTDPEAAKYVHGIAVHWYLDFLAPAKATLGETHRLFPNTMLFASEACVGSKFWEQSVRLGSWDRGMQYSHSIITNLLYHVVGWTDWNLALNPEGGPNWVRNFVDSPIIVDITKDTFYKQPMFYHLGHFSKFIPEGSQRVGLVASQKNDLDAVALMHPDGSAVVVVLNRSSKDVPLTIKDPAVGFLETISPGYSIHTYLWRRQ
Outline: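 Compounds titrated from 0.6 nM upwards against 0.2 nM enzyme in pH 5.9 citric acid/KH2PO4, taurocholate, tween-20; blue fluorogenic substrate 80 uM, 40 min room temperature, stopped and read Ex 365/Em 440 for AC50.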

[2] = AP1 Signaling Pathway (AID 357); details: ME-180 AP-1-bla reporter, EGF-induced, beta-lactamase ratio, 5 h; at 7.69 µM (top of the series) unless noted; also: % is scaled to controls: 0 for no effect and ±100 for the full control effect
Outline: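 ME-180 cells with beta-lactamase reporter under AP-1 response element, stimulated with EC50 EGF; compounds tested in titration series, 5 h at 37 °C. CCF4 substrate added 2.5 h at room temperature; 460/530 nm emission ratio gave %activity and AC50.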

[3] = NFAT Signaling Pathway (AID 444); details: Jurkat NFAT-bla M1, carbachol, beta-lactamase ratio, 5 h; at 7.69 µM (top of the series) unless noted;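 also: carbachol stimulus at about its EC50 of 1 µM final; % is scaled to controls: 0 for no effect and ±100 for the full control effect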
Outline: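 Jurkat cells carrying an NFAT-driven β-lactamase reporter and co-transfected muscarinic M1 receptor were treated with compound plus carbachol (1 uM final, an EC50 level) for 5 h at 37 °C. CCF4 loading followed for 1 h at RT; 460/530 nm ratio gave %activity.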

[4] = Stat Signaling Pathway (AID 446); details: ME-180 SIE beta-lactamase reporter, IL-6 stimulated, 5 h; series mostly up to 7.69 µM;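 also: ME-180 cervical cancer cells given 40 pM IL-6 alongside compound; SIE-controlled beta-lactamase reporter measured as 460/530 nm FRET emission ratio; % is scaled to controls: 0 for no effect and ±100 for the full control effect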
Outline: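 IL-6/STAT signaling read in ME-180 cells via an SIE beta-lactamase reporter. Stimulus was 40 pM IL-6 (its AC50) for 5 hrs, so both activation and inhibition register.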

[5] = biological target: Glucocorticoid receptor (Homo sapiens) (UniProt P04150); assay: GR-GFP Redistribution (AID 450;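 active = compounds whose dose series gives a full or clear partial fitted curve of increased nuclear translocation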; also: potency is read from the fitted curve at half-maximal effect); details: U2OS GR-GFP nuclear translocation, laser cytometry, 2 h
Sequence of Glucocorticoid receptor (Homo sapiens) (P04150 whole entry, looked up, the tested form may be a part): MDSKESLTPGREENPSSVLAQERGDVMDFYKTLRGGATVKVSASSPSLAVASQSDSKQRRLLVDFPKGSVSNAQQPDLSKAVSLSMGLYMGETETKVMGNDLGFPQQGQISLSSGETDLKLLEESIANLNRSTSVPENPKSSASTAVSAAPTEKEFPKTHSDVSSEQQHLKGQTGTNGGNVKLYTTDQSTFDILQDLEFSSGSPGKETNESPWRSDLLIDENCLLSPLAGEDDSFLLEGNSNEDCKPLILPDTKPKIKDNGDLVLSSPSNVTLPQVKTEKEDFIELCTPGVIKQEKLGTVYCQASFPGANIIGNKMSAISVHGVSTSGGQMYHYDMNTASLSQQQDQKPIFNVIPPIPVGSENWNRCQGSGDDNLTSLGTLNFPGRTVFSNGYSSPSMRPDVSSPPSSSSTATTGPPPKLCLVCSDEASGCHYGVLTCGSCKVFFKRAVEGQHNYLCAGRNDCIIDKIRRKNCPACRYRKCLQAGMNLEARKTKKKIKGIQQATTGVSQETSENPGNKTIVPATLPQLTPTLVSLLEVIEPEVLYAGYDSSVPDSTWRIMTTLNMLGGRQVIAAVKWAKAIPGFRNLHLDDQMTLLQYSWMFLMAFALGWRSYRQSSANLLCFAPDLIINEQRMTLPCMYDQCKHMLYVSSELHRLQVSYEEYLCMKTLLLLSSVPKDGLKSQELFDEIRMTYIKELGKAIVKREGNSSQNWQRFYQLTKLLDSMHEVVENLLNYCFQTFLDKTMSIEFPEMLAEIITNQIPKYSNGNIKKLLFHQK

[6] = biological target: Glucocorticoid receptor (Homo sapiens) (UniProt P04150); assay: GR-EFC Redistribution (AID 451; calls by dose curve; also: potency is read from the fitted curve at half-maximal effect); details: CHO-K1 GR-EFC translocation, beta-gal luminescence, 2 h
Outline: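 CHO-K1 cells stably expressing nuclear-localized β-gal enzyme acceptor and GR fused C-terminally to the enzyme donor fragment; ligand-driven nuclear translocation restores β-gal by complementation. Compounds titrated up to 46 uM final, 2 h at 37 °C; luminescence read.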

[7] = qHTS Assay for Identification of Small Molecule Agonists for Hypoxia Response Element Signaling Pathway (AID 914; active = well fitted activation curve with a large enough effect in the signal ratio, with a control signal flat, not every such curve was filed as active; the % refers to the signal ratio; also: % of control where 0% means no effect); details: ME-180 (cervical carcinoma) HRE-bla reporter, beta-lactamase ratio, CoCl2, 17 h; activation: hits give high values
Outline: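 Read-out: CCF4 FRET ratio of 460nm to 530nm emission (excitation 405nm) after 2.5 hours at room temperature, taken from HRE-bla ME-180 cells that had been exposed to compound and EC50 CoCl2 for 17 hours.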

[8] = biological target: Dual specificity protein kinase CLK4 (Homo sapiens) (UniProt Q9HAZ1); assay: qHTS Assay for Inhibitors of CDC-like Kinase 4 (Kinase-Glo Assay) (AID 1770; active = well fitted curve in the direction sought with a large enough effect; an effect the other way counts as inactive or inconclusive; also: nearly all actives have a fitted effect of over 65% in size; also: potency is read from the fitted curve at half-maximal effect); details: recombinant Clk4, Kinase-Glo ATP depletion luminescence; series mostly up to 66.7 µM
Sequence of Dual specificity protein kinase CLK4 (Homo sapiens) (Q9HAZ1 whole entry, looked up): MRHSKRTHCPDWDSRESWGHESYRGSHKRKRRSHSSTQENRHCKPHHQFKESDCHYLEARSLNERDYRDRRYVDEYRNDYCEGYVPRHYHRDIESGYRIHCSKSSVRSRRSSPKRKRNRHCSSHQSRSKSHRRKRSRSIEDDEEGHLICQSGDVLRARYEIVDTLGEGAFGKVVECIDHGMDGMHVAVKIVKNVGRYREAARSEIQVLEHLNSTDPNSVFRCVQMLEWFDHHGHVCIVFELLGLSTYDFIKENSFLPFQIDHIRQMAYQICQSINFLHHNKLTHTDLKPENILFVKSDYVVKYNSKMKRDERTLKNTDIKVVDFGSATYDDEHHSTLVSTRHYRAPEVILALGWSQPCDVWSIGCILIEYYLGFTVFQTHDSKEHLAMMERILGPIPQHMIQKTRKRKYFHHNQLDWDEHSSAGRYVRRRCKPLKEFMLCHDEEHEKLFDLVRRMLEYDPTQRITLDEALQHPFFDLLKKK
Outline: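 Readout: Kinase-Glo luminescence from ATP left after a 4.5 h room-temperature reaction of 25 nM Clk4 with 100 uM RS peptide and 1 uM ATP (final). Buffer: 25 mM Tris pH 7.5, 10 mM MgCl2.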

[9] = biological target: Dual specificity protein kinase CLK4 (Homo sapiens) (UniProt Q9HAZ1); assay: qHTS Assay for Inhibitors of CDC-like Kinase 4 (ADP-Glo Assay) (AID 1771; active = well fitted curve in the direction sought with a large enough effect; an effect the other way counts as inactive or inconclusive; also: nearly all actives have a fitted effect of over 70% in size; also: potency is read from the fitted curve at half-maximal effect); details: recombinant CLK4, ADP-Glo luminescence; series mostly up to 80 µM
Outline: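 Luminescence from ADP-Glo reports ADP produced by 25 nM Clk4 acting on 100 uM RS repeat peptide with 1 uM ATP over 1 hr at room temperature; residual ATP is depleted before ADP is converted to ATP for detection.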

[10] = biological target: Mitogen-activated protein kinase 10 (Mus musculus) (UniProt Q61831); assay: JNK3 AlphaScreen Assay (AID 530); details: JNK3 lysate, c-Jun phosphorylation; series mostly up to 57.1 µM;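 also: kinase came from lysate of stimulated human HepG2 cells; signal reports phosphorylation of biotinylated GST-cJun 1-79 at Ser73 with 10 µM ATP; % is scaled to controls: 0 for no effect and ±100 for the full control effect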
Outline: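 Inhibitors reduce antibody binding to phosphorylated biotin-cJun, lowering AlphaScreen luminescence. Lysates from HepG2 cells pre-activated by IL-1beta plus TNF-alpha supplied JNK3; compounds were titrated.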

[11] = biological target: 3',5'-cyclic-AMP phosphodiesterase 4B (Homo sapiens) (UniProt Q07343); assay: qHTS Assay for Inhibitors of PDE-IV (AID 607; active = well fitted activation curve with a large enough effect in the main read-out, with a control signal flat, not every such curve was filed as active; also: % of control where 0% means no effect); details: HEK293 ACTOne CNG channel cells, membrane potential fluorescence; series mostly up to 22.9 µM
Sequence of 3',5'-cyclic-AMP phosphodiesterase 4B (Homo sapiens) (Q07343 whole entry, looked up): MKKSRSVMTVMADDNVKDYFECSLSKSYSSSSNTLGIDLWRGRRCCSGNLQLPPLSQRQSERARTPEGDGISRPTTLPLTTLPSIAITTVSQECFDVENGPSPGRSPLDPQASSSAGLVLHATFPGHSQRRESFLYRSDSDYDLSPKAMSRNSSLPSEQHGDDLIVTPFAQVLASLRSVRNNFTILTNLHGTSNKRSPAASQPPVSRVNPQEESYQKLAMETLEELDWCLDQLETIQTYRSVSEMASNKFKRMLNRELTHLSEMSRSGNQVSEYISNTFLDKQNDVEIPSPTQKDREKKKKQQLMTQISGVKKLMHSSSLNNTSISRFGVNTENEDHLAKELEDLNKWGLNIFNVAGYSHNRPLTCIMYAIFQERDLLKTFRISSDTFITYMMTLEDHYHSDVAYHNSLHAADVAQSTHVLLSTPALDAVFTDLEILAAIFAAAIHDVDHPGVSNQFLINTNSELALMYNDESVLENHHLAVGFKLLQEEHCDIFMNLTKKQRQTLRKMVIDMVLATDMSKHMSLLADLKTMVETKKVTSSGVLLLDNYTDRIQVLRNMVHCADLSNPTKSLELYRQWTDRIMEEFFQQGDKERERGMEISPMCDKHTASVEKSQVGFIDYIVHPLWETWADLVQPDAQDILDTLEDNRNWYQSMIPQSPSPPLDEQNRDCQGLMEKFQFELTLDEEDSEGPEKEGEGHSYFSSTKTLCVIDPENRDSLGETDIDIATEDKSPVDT
Outline: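 Live HEK293 cells with a modified cyclic nucleotide-gated (CNG) channel report intracellular cAMP via membrane-potential dye fluorescence (ex 535/em 590 nm). Endogenous PDE-IV was targeted. Compounds were tested at up to 22.9 uM final; RO 20-1724 100 uM served as control.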

[12] = biological target: Ubiquitin carboxyl-terminal hydrolase 1 (Homo sapiens) (UniProt O94782); assay: Inhibitors of USP1/UAF1: Pilot qHTS (AID 504865; active = well fitted curve in the direction sought with a large enough effect; an effect the other way counts as inactive or inconclusive;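 also: rhodamine fluorescence freed from ubiquitin-rhodamine substrate followed over time; top concentration of the series differs between compounds; % is scaled to controls: 0 for no effect and ±100 for the full control effect; nearly all actives have a fitted effect of over 35% in size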); details: purified USP1/UAF1, Ub-rhodamine cleavage fluorescence; series mostly up to 54.9 µM
Sequence of Ubiquitin carboxyl-terminal hydrolase 1 (Homo sapiens) (O94782 whole entry, looked up): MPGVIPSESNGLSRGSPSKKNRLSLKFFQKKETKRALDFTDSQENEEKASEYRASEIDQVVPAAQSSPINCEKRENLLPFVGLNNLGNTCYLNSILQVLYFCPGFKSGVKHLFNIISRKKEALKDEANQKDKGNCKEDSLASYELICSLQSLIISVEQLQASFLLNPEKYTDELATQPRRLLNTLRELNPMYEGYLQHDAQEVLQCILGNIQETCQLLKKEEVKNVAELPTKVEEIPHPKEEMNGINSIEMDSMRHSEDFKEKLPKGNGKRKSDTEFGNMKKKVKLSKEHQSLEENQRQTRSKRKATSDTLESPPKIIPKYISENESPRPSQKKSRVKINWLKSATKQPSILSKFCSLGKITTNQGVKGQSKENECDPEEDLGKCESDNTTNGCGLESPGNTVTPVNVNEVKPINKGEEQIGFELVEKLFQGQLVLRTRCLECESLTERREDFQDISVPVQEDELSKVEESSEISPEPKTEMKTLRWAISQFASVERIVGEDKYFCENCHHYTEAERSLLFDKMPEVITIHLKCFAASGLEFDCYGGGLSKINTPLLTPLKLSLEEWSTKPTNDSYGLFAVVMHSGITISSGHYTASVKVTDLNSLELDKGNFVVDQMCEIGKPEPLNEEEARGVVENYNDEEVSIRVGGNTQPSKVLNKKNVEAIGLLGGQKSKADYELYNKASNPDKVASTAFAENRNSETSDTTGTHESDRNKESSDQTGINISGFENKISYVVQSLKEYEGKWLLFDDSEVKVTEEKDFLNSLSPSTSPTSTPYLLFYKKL
Outline: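 1nM USP1/UAF1 + cpd, 15 min RT; start w/ Ub-Rho 150nM final; kinetic FL 480/540 nm, 6 reads q60 s. Buffer 50mM HEPES pH 7.8, 0.5mM EDTA, 1mM TCEP, 0.01% Tween-20, 0.1 mg/ml BSA.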

[13] = biological target: Cytochrome P450 3A4 (Homo sapiens) (UniProt P08684); assay: qHTS Assay for Activators of Cytochrome P450 3A4 (AID 885; active = well fitted curve in the direction sought with a large enough effect; an effect the other way counts as inactive or inconclusive; also: nearly all actives have a fitted effect of over 65% in size); details: recombinant CYP3A4, Luciferin-PPXE luminescence, 60 min; series mostly up to 57.1 µM
Sequence of Cytochrome P450 3A4 (Homo sapiens) (P08684 whole entry, looked up): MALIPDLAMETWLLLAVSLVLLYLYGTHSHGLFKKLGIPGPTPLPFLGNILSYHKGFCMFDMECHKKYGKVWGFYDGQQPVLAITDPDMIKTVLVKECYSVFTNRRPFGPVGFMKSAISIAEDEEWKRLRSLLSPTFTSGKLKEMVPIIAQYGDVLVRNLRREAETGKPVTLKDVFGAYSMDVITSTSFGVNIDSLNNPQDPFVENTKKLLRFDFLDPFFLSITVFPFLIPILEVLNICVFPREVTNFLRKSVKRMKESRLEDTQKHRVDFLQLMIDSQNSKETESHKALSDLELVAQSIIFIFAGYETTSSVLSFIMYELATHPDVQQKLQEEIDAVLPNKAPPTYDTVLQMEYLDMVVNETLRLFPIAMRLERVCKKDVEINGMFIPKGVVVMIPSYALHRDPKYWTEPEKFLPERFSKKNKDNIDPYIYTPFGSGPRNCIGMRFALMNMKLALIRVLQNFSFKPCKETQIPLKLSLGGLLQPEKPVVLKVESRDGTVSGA
Outline: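 Quantitative HTS format: compounds preincubated with 20nM human CYP3A4 and Luciferin-PPXE substrate at KM, reaction started by NADPH regeneration, stopped after 60 min, luciferase luminescence read 20 min later.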

[14] = biological target: Cytochrome P450 1A2 (Homo sapiens) (UniProt P05177); assay: p450-cyp1a2 (AID 410; calls by dose curve; also: potency is read from the fitted curve at half-maximal effect); details: recombinant CYP1A2, luciferin-ME demethylation, luminescence; series mostly up to 57 µM
Sequence of Cytochrome P450 1A2 (Homo sapiens) (P05177 whole entry, looked up): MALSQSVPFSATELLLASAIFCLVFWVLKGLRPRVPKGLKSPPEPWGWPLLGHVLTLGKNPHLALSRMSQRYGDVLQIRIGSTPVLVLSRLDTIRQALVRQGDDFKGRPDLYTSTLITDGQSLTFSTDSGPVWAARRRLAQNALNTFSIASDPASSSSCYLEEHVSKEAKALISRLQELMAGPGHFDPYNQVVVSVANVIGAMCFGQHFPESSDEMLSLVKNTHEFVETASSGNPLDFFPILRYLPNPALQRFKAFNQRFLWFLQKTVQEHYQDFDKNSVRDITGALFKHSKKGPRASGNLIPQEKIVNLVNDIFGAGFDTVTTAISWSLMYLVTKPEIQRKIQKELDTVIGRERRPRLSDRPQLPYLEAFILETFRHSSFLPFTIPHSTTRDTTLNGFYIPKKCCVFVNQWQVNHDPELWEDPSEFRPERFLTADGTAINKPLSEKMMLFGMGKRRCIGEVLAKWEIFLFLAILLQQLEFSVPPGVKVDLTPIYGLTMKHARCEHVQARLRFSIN
Outline: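 Luminescent readout of luciferin formed from Luciferin-ME by human CYP1A2; data normalized against complete inhibition by 57 uM furafylline. Enzyme 20nM, substrate 100uM at Km, 100mM KPO4 buffer, 60 min reaction at room temperature.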

[15] = biological target: Cytochrome P450 2C19 (Homo sapiens) (UniProt P33261); assay: qHTS Assay for Inhibitors and Substrates of Cytochrome P450 2C19 (AID 899; active = well fitted curve in the direction sought with a large enough effect; an effect the other way counts as inactive or inconclusive; also: nearly all actives have a fitted effect of over 60% in size; also: potency is read from the fitted curve at half-maximal effect); details: recombinant CYP2C19, luciferin-H EGE luminescence; series mostly up to 57.1 µM
Sequence of Cytochrome P450 2C19 (Homo sapiens) (P33261 whole entry, looked up): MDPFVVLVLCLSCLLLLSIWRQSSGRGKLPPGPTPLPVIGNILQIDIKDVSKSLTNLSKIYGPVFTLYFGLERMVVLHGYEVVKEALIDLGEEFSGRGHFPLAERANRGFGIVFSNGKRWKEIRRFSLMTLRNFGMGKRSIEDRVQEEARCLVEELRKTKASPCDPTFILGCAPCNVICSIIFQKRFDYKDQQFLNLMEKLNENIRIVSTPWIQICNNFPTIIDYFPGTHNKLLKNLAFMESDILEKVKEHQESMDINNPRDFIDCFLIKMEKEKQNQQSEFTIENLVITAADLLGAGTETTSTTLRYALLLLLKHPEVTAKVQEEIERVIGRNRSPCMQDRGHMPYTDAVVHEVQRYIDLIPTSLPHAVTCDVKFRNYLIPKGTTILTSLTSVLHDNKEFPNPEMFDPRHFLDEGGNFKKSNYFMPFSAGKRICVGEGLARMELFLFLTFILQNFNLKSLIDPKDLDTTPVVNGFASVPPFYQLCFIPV
Outline: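 Human CYP2C19 (5nM) with Luciferin-H EGE at 10uM (its KM) in 50mM KPO4 was preincubated with compound for 10 min at 37C. NADPH regeneration started a 60 min 37C reaction. Luciferin was read by luminescence, normalized to 57uM ketoconazole.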

[16] = biological target: Dual specificity protein kinase CLK4 (Homo sapiens) (UniProt Q9HAZ1); assay: qHTS Assay for Inhibitors of CDC-like Kinase 4 (ADP-FP Assay) (AID 1795; active = well fitted curve in the direction sought with a large enough effect; an effect the other way counts as inactive or inconclusive;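 also: recombinant human CLK4 phosphorylating RS repeat peptide at 1 µM ATP; % is scaled to controls: 0 for no effect and ±100 for the full control effect; nearly all actives have a fitted effect of over 60% in size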); details: Transcreener ADP fluorescence polarization; series mostly up to 50 µM
Outline: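 FP readout: Orange Transcreener ADP2 tracer (4 nM) plus ADP antibody, read after 30 min at room temperature. Kinase step: 6.25 nM Clk4, 100 uM RS peptide, 1 uM ATP, pH 7.5, 1 h.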

Row | Compound | Potency [1] [µM] | activity change, negative = inhibition [2] [%] | activity change, negative = inhibition [3] [%] | outcome [4] | Potency [5] [µM] | Potency [6] [µM] | activation [7] [%] | Potency [8] | Potency [9] | Potency [10] | Potency [11] | Potency [12] | outcome [13] | Potency [14] | Potency [15] | Potency [16]
1 | COc1cccc(Nc2ncc3ncc(=O)n(Cc4ccc(F)cc4)c3n2)c1 | > 11.4 | -28.1 | -8.23 | inactive | > 9.22 | > 46 | -20.2 | 3.98 µM (active) | 2.51 µM (active) | – | – | – | – | – | – | –
2 | O=c1c(-c2cccc(F)c2)nc2cncnc2n1Cc1ccc(F)cc1 | > 11.4 | -9.74 | -4.79 | inactive | > 9.22 | > 46 | – | inactive | inactive | inactive | inactive | inactive | – | – | – | –
3 | COc1cccc(-c2nc(NCCN3CCOCC3)c3ccccc3n2)c1 | > 11.4 | 6.11 | -2.08 | inactive | > 46 | > 46 | – | 15.8 µM (active) | 15.8 µM (active) | inactive | inactive | inactive | inactive | – | – | –
4 | Cn1c(=O)c(-c2ccc(Cl)cc2)nc2cncnc21 | > 11.4 | -6.64 | -0.619 | inactive | – | > 46 | – | inactive | inactive | inactive | inactive | inactive | – | 0.0251 µM (active) | – | –
5 | COc1ccc(Oc2ncc3nc(-c4cccc(C#N)c4)c(=O)n(CCC#N)c3n2)cc1 | > 11.4 | -20.3 | 14.2 | inactive | > 9.22 | > 46 | – | inactive | inactive | – | – | inactive | – | 25.1 µM (active) | – | –
6 | CN(C)C(=O)c1ccc(-c2cc(NCc3ccccc3)ncn2)cc1 | > 11.4 | -9.2 | 27.8 | inactive | – | > 46 | – | 25.1 µM (active) | 31.6 µM (active) | inactive | inactive | inactive | – | 12.6 µM (active) | – | –
7 | N#Cc1ccccc1-c1ccc2ncnc(NCc3cccnc3)c2c1 | > 11.4 | -14.7 | 17.5 | inactive | > 46 | > 46 | – | 3.16 µM (active) | – | – | – | inactive | inactive | – | – | –
8 | COCCn1c(=O)c(-c2cccc(C#N)c2)nc2cnc(OCc3ccccc3)nc21 | > 11.4 | -20.4 | -5.35 | – | > 9.22 | > 46 | – | inactive | – | inactive | inactive | – | inactive | 12.6 µM (active) | inactive | –
9 | CN(C)C(=O)c1ccc(-c2nc(Nc3ccccc3)c3ccccc3n2)cc1 | > 11.4 | -10.3 | 2.53 | inactive | > 46 | > 46 | – | 15.8 µM (active) | – | inactive | – | – | inactive | 0.398 µM (active) | – | –
10 | COc1ccccc1CNc1ncnc2ccc(-c3ccc(C(=O)N(C)C)cc3)cc12 | > 11.4 | – | 14.5 | inactive | – | > 46 | – | inactive | – | inactive | – | inactive | inactive | 12.6 µM (active) | – | inactive
11 | COCCn1c(=O)c(CCc2ccccc2)nc2cnc(N(C)C)nc21 | > 11.4 | -26.9 | 3.37 | inactive | > 9.22 | > 46 | – | inactive | – | – | – | – | inactive | 1.26 µM (active) | – | inactive
12 | COc1ncc2nc(-c3cccs3)c(=O)n(CCC#N)c2n1 | > 11.4 | 10.4 | 8.94 | inactive | > 9.22 | > 46 | 25.6 | inactive | – | inactive | inactive | inactive | inactive | 6.31 µM (active) | – | inactive
13 | COc1cccc(Cn2c(=O)c(CCc3ccccc3)nc3cnc(N(C)C)nc32)c1 | > 11.4 | -2.39 | 6.19 | inactive | > 9.22 | > 46 | – | inactive | – | inactive | – | – | inactive | 15.8 µM (active) | 0.794 µM (active) | inactive
14 | CN(C)c1nc(-c2ccc3c(c2)OCO3)nc2ccccc12 | > 11.4 | 9.5 | -16.9 | inactive | > 46 | > 46 | – | inactive | – | inactive | inactive | – | – | – | – | –
